About 83,000 compounds went through this panel and 20% of them were active in at least one assay; those are over-represented in the sample as a whole.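 For each line, cells grew in 96-well plates with the test compound present at a single concentration for 48 hours.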 Activity calls are given as the source filed them. How the source made its calls: active means growth percent below 10; inactive means the rest.
What was measured:
Assay in all cases: NCI-60 one-dose screen, 48 h (100 = growth as untreated, 0 = no growth, -100 = all killed)
Details in all cases: 10 µM unless noted
HCT-15 colon = test system: HCT-15 colon
HT29 colon = test system: HT29 colon
SNB-75 CNS = test system: SNB-75 CNS
SNB-19 CNS = test system: SNB-19 CNS
U251 CNS = test system: U251 CNS
PC-3 prostate = test system: PC-3 prostate
SK-MEL-5 melanoma = test system: SK-MEL-5 melanoma
UACC-62 melanoma = test system: UACC-62 melanoma
LOX IMVI melanoma = test system: LOX IMVI melanoma
SK-MEL-28 melanoma = test system: SK-MEL-28 melanoma
SK-MEL-2 melanoma = test system: SK-MEL-2 melanoma
EKVX NSCLC = test system: EKVX NSCLC
SN12C renal = test system: SN12C renal
UO-31 renal = test system: UO-31 renal
TK-10 renal = test system: TK-10 renal
ACHN renal = test system: ACHN renal
CAKI-1 renal = test system: CAKI-1 renal
A498 renal = test system: A498 renal
CCRF-CEM leukemia = test system: CCRF-CEM leukemia
MOLT-4 leukemia = test system: MOLT-4 leukemia

Measured: growth

COc1ccc(-c2nc(SCCC(C)C)nc(Nc3ccc(C(=O)O)cc3)c2C#N)cc1
inactive: HCT-15 colon 60.6% | HT29 colon 84% | SNB-75 CNS 92.2% | SNB-19 CNS 88.8% | U251 CNS 81.5% | PC-3 prostate 58.4% | SK-MEL-5 melanoma 73.9% | UACC-62 melanoma 86.8% | LOX IMVI melanoma 82.6% | SK-MEL-28 melanoma 89.7% | SK-MEL-2 melanoma 70% | EKVX NSCLC 87.7% | SN12C renal 90.6% | UO-31 renal 67% | TK-10 renal 86.7% | ACHN renal 83.9% | CAKI-1 renal 92.1% | A498 renal 62.5% | CCRF-CEM leukemia 73.5% | MOLT-4 leukemia 78.7%

COc1ccc(NC(=O)c2sc3c(=O)[nH]c(C(F)(F)F)nc3c2C)cc1
inactive: HCT-15 colon 104% | HT29 colon 103% | SNB-75 CNS 93.7% | SNB-19 CNS 112% | U251 CNS 98.6% | PC-3 prostate 90.5% | SK-MEL-5 melanoma 106% | UACC-62 melanoma 98.9% | LOX IMVI melanoma 101% | SK-MEL-28 melanoma 109% | SK-MEL-2 melanoma 91.5% | EKVX NSCLC 83.8% | SN12C renal 99.8% | UO-31 renal 74.2% | TK-10 renal 104% | ACHN renal 102% | CAKI-1 renal 85.4% | A498 renal 108% | CCRF-CEM leukemia 90% | MOLT-4 leukemia 89.7%

NC(=O)N/N=C\c1ccc([N+](=O)[O-])o1
inactive: HCT-15 colon 92.5% | HT29 colon 111% | SNB-75 CNS 84.3% | SNB-19 CNS 113% | U251 CNS 93% | PC-3 prostate 85.2% | SK-MEL-5 melanoma 107% | UACC-62 melanoma 103% | LOX IMVI melanoma 91.5% | SK-MEL-28 melanoma 106% | SK-MEL-2 melanoma 114% | EKVX NSCLC 75.2% | SN12C renal 104% | UO-31 renal 85.2% | TK-10 renal 113% | ACHN renal 98.8% | CAKI-1 renal 86.9% | A498 renal 90.1% | CCRF-CEM leukemia 19.9% | MOLT-4 leukemia 103%

O=C(c1ccc(OCCN2CCCCC2)cc1)c1c(-c2ccc(O)cc2)sc2cc(O)ccc12
inactive: HCT-15 colon 91.7% | HT29 colon 114% | SNB-75 CNS 53.5% | SNB-19 CNS 86.7% | U251 CNS 64.9% | PC-3 prostate 81.8% | SK-MEL-5 melanoma 71.5% | UACC-62 melanoma 92.1% | LOX IMVI melanoma 78.4% | SK-MEL-28 melanoma 88.3% | SK-MEL-2 melanoma 102% | EKVX NSCLC 83.3% | SN12C renal 80.4% | UO-31 renal 67.1% | TK-10 renal 129% | ACHN renal 91.5% | CAKI-1 renal 76% | A498 renal 90.9% | CCRF-CEM leukemia 59.7% | MOLT-4 leukemia 76.3%

O=c1oc2ccccc2cc1-c1cc(-c2ccc(-c3cc(-c4cc5ccccc5oc4=O)nc(-c4cc5ccccc5oc4=O)c3)cc2)cc(-c2cc3ccccc3oc2=O)n1
inactive: HCT-15 colon 103% | HT29 colon 108% | SNB-75 CNS 97.5% | SNB-19 CNS 96.9% | U251 CNS 99.6% | PC-3 prostate 101% | SK-MEL-5 melanoma 101% | UACC-62 melanoma 99.1% | LOX IMVI melanoma 102% | SK-MEL-28 melanoma 108% | SK-MEL-2 melanoma 106% | EKVX NSCLC 96% | SN12C renal 102% | UO-31 renal 88.3% | TK-10 renal 129% | ACHN renal 100% | CAKI-1 renal 105% | A498 renal 98.1% | CCRF-CEM leukemia 92.9% | MOLT-4 leukemia 86.8%

CCCCCCCCN=C(NCCCCCCCC)SCc1cccc2ccccc12
active: HCT-15 colon -78.1% | HT29 colon -24.4% | SNB-75 CNS -88.4% | SNB-19 CNS -88.4% | U251 CNS -98.7% | PC-3 prostate -93.2% | SK-MEL-5 melanoma -95.3% | UACC-62 melanoma -82.2% | LOX IMVI melanoma -96% | SK-MEL-28 melanoma -87.8% | SK-MEL-2 melanoma -89.8% | EKVX NSCLC -66.4% | SN12C renal -88.1% | UO-31 renal -57.2% | TK-10 renal -94.8% | ACHN renal -91.8% | CAKI-1 renal -84.9% | A498 renal -80.4% | CCRF-CEM leukemia -2.17% | MOLT-4 leukemia -11%

CN(C)CC(=O)c1ccc2cc(Br)c3ccccc3c2c1
active: HT29 colon 9.4%
inactive: HCT-15 colon 62.1% | SNB-75 CNS 83.7% | SNB-19 CNS 69.7% | U251 CNS 53.3% | PC-3 prostate 57.2% | SK-MEL-5 melanoma 83% | UACC-62 melanoma 79.1% | LOX IMVI melanoma 43.6% | SK-MEL-28 melanoma 99.1% | SK-MEL-2 melanoma 61.3% | EKVX NSCLC 89.7% | SN12C renal 72.6% | UO-31 renal 36% | TK-10 renal 72.7% | ACHN renal 59.7% | CAKI-1 renal 75.4% | A498 renal 42.2% | CCRF-CEM leukemia 71.3% | MOLT-4 leukemia 40.3%

C=C(C)[C@@H]1CC[C@]2(C(=O)NC(COC(=O)C(Cl)Cl)(COC(=O)C(Cl)Cl)COC(=O)C(Cl)Cl)CC[C@]3(C)[C@H](CC[C@@H]4[C@@]5(C)CC[C@H](OC(C)=O)C(C)(C)[C@@H]5CC[C@]43C)[C@@H]12
active: HT29 colon 4.68% | MOLT-4 leukemia 6.2%
inactive: HCT-15 colon 27.9% | SNB-75 CNS 81.2% | SNB-19 CNS 70.6% | U251 CNS 23.4% | PC-3 prostate 11.1% | SK-MEL-5 melanoma 62.1% | UACC-62 melanoma 81% | LOX IMVI melanoma 32.4% | SK-MEL-28 melanoma 86.9% | SK-MEL-2 melanoma 76.5% | EKVX NSCLC 57.7% | SN12C renal 37% | UO-31 renal 55.4% | TK-10 renal 75.8% | ACHN renal 51.1% | CAKI-1 renal 48.4% | A498 renal 99.5% | CCRF-CEM leukemia 18.3%

CC1(C)CN(CCNc2nccc(-c3c(-c4cccc(O)c4)nc4sccn34)n2)S(=O)(=O)N1
inactive: HCT-15 colon 95.7% | HT29 colon 54.4% | SNB-75 CNS 30.5% | SNB-19 CNS 87.8% | U251 CNS 74% | PC-3 prostate 50.8% | SK-MEL-5 melanoma 58.4% | LOX IMVI melanoma 18.2% | SK-MEL-28 melanoma 20.1% | SK-MEL-2 melanoma 24.1% | EKVX NSCLC 108% | SN12C renal 57.6% | UO-31 renal 60.5% | TK-10 renal 119% | ACHN renal 39.4% | CAKI-1 renal 32.5% | A498 renal 81.7% | CCRF-CEM leukemia 49.6% | MOLT-4 leukemia 71.8%
active: UACC-62 melanoma -8.38%

CCN(CC)c1ccc(/C=N/NC(=O)C[N+](C)(C)C)cc1
inactive: HCT-15 colon 101% | HT29 colon 103% | SNB-75 CNS 93.8% | SNB-19 CNS 113% | U251 CNS 102% | PC-3 prostate 95.7% | SK-MEL-5 melanoma 104% | UACC-62 melanoma 101% | LOX IMVI melanoma 97% | SK-MEL-28 melanoma 108% | SK-MEL-2 melanoma 137% | EKVX NSCLC 94.2% | SN12C renal 105% | UO-31 renal 108% | TK-10 renal 95.2% | ACHN renal 105% | CAKI-1 renal 101% | A498 renal 92.3% | CCRF-CEM leukemia 90.9% | MOLT-4 leukemia 22.1%

COc1ccc2nc3ccccc3c(NCc3ccc(Cl)cc3)c2c1
active: HCT-15 colon 5.04% | HT29 colon -2.29% | U251 CNS 2.55% | LOX IMVI melanoma -86.3% | SK-MEL-28 melanoma 7.07% | UO-31 renal 1.86% | A498 renal 8.58% | CCRF-CEM leukemia 8.43% | MOLT-4 leukemia -8.25%
inactive: SNB-75 CNS 57.6% | SNB-19 CNS 26.4% | PC-3 prostate 19.5% | SK-MEL-5 melanoma 11.7% | UACC-62 melanoma 64.7% | SK-MEL-2 melanoma 71.3% | EKVX NSCLC 33.8% | SN12C renal 22.1% | TK-10 renal 52.9% | ACHN renal 17.1% | CAKI-1 renal 21.4%

Cc1cc(N)cc(C)c1-c1c(Br)cc(N)cc1Br
active: HT29 colon 9.08% | SNB-75 CNS 2.44% | CCRF-CEM leukemia 8.42%
inactive: HCT-15 colon 32% | SNB-19 CNS 37.4% | U251 CNS 22.2% | PC-3 prostate 23.2% | SK-MEL-5 melanoma 21% | UACC-62 melanoma 48.9% | LOX IMVI melanoma 16% | SK-MEL-28 melanoma 44.5% | SK-MEL-2 melanoma 26.6% | EKVX NSCLC 51.8% | SN12C renal 47.9% | UO-31 renal 36.1% | TK-10 renal 22.3% | ACHN renal 56.2% | CAKI-1 renal 35% | A498 renal 27.9% | MOLT-4 leukemia 35.1%

O=C(Nc1cccc(N=Cc2c(O)ccc3ccccc23)c1)c1ccccc1
inactive: HCT-15 colon 93.6% | HT29 colon 90.9% | SNB-75 CNS 77.9% | SNB-19 CNS 101% | U251 CNS 92.6% | PC-3 prostate 86.9% | SK-MEL-5 melanoma 91.3% | UACC-62 melanoma 94.4% | LOX IMVI melanoma 96.1% | SK-MEL-28 melanoma 107% | SK-MEL-2 melanoma 87.9% | EKVX NSCLC 93.8% | SN12C renal 99% | UO-31 renal 65.9% | TK-10 renal 92.4% | ACHN renal 96.3% | CAKI-1 renal 84.7% | A498 renal 103% | CCRF-CEM leukemia 90.8% | MOLT-4 leukemia 147%

CCOC(=O)CCN(CCC(=O)OCC)c1ccccc1
inactive: HCT-15 colon 101% | HT29 colon 99.7% | SNB-75 CNS 93.9% | SNB-19 CNS 104% | U251 CNS 92.5% | PC-3 prostate 93% | SK-MEL-5 melanoma 96.4% | UACC-62 melanoma 99.4% | LOX IMVI melanoma 95.8% | SK-MEL-28 melanoma 117% | SK-MEL-2 melanoma 96.7% | EKVX NSCLC 115% | SN12C renal 110% | UO-31 renal 77.8% | TK-10 renal 101% | ACHN renal 100% | CAKI-1 renal 116% | A498 renal 127% | CCRF-CEM leukemia 61.7% | MOLT-4 leukemia 96.5%

Source: PubChem BioAssay (NCI)
